# IDE exosite FP – exo-site inhibitors of human IDE, primary screen, biochemical, fluorescence anisotropy, probe displacement. z-score at 20 µM. purified IDE, FL-6b probe fluorescence polarization; stronger effect = lower value. Insulin-degrading enzyme (Homo sapiens), P14735. 17,000 tested, 6.3% active;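 active = z-score of -3 or lower, meaning strong loss of probe binding signal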;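 also: His-tagged human IDE residues 42-1019 made in E. coli with 30 nM FL-6b probe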
# An asterisk follows results filed as active; ! = repeats disagree. The sample as a whole holds a higher share of hits than the screen did.
SMILES,IDE exosite FP
COCC(=O)N1CCCCN2[C@H](C1)[C@H](c1ccc(-c3ccc(C)cc3)cc1)[C@@H]2CO,1.13
O=C(C[C@H]1CC[C@H]2[C@@H](COC[C@@H](O)CN2C(=O)Nc2cccc(F)c2)O1)NCCCN1CCOCC1,-1.74
CN1CCCCN2[C@H](C1)[C@H](c1ccc(C#Cc3ccccc3F)cc1)[C@@H]2CO,-3.92*
O=C1CN(S(=O)(=O)c2ccccc2)C[C@H]2[C@@H](c3ccc(C#Cc4ccccc4)cc3)[C@@H](CO)N12,1.62
COCCN(C[C@H]1N[C@H](CO)[C@@H]1c1ccc(-c2cccc(F)c2)cc1)C(C)=O,-0.131
COc1cccc(C#Cc2ccc([C@H]3[C@@H](CO)N(C(=O)C4CCC4)[C@H]3C#N)cc2)c1,3.55
C[C@H]1CN([C@@H](C)CO)C(=O)Cc2cc(NS(=O)(=O)c3ccc(F)cc3)ccc2O[C@@H]1CN(C)Cc1ccncc1,1.22
CS(=O)(=O)N1CC(=O)N2[C@H](CO)[C@H](c3ccc(C#CCC4CCCC4)cc3)[C@@H]2C1,1.01
COCC(=O)N1CCCCN2[C@H](CO)[C@@H](c3ccc(C#Cc4ccc(OC)cc4)cc3)[C@@H]2C1,-1.38
Cc1ccccc1-c1ccc([C@@H]2[C@@H](CO)N3CCCCN(S(C)(=O)=O)C[C@H]23)cc1,1.67
C[C@H]1CN([C@@H](C)CO)C(=O)CCCn2nncc2CO[C@@H]1CN(C)C(=O)Nc1ccc(-c2cccs2)cc1,-0.217
Cc1ccccc1-c1ccc([C@H]2[C@@H](CO)N3CCCCN(C(=O)c4cccnc4)C[C@@H]23)cc1,-4.79*
CN(C)CC#Cc1ccc([C@H]2[C@@H](CO)N3C(=O)CN(C(=O)c4ccc(F)cc4)C[C@@H]23)cc1,1.94
C[C@@H]1CCCCO[C@H](CN(C)Cc2ccc3c(c2)OCO3)[C@@H](C)CN([C@@H](C)CO)C(=O)c2cc(NS(=O)(=O)c3cn(C)cn3)ccc2O1,0.613
O=C(CC1CC1)N1CC(=O)N2[C@H](CO)[C@@H](c3ccc(-c4ccccc4)cc3)[C@@H]2C1,-5.85*
COc1ccc2c3c([nH]c2c1)[C@H](CO)N(C(=O)c1ccc(F)cc1)CC31CCN(C(=O)NC(C)C)CC1,-0.442
C[C@H]1CN([C@@H](C)CO)C(=O)c2cc(/C=C/c3ccccc3)cnc2O[C@H]1CN(C)S(=O)(=O)c1ccccc1F,0.0648
O=C(C[C@@H]1CC[C@H]2[C@@H](COC[C@@H](O)CN2CCc2ccccc2)O1)NCCCN1CCOCC1,-0.106
OC[C@@H]1[C@H](c2ccc(C#Cc3ccccc3)cc2)[C@@H]2CN(CC3CCOCC3)CCCCN12,-3.88*
COc1cccc(-c2ccc([C@@H]3[C@@H](CO)N4CCCCN(C(=O)c5ccc(F)cc5)C[C@@H]34)cc2)c1,-0.756
COc1ccc(C#Cc2ccc([C@@H]3[C@@H](CO)N4CCCCN(S(=O)(=O)c5ccccc5)C[C@H]34)cc2)cc1,5.65
O=C(c1cccc(F)c1)N1CC(=O)N2[C@H](CO)[C@H](c3ccc(-c4cccnc4)cc3)[C@@H]2C1,3.11
COc1ccc(-c2ccc([C@H]3[C@@H](CO)N4C(=O)CN(C(=O)C5CCOCC5)C[C@@H]34)cc2)cc1,0.446
O=C(c1ccccc1F)N1CC2(C1)[C@@H](c1ccccc1)[C@@H](CO)N2CC1CCOCC1,-1.24
C[C@@H]1CN([C@@H](C)CO)S(=O)(=O)c2ccc(C#CCC3CCCC3)cc2O[C@@H]1CN(C)C(=O)c1cnccn1,-0.18
SMILES,IDE exosite FP
COCC(=O)Nc1ccc2c(c1)C(=O)N(C)[C@H]1CC[C@@H](CC(=O)NC3Cc4ccccc4C3)O[C@H]1CO2,0.594
Cc1ccccc1S(=O)(=O)N1CCCCN2[C@@H](CO)[C@H](c3ccc(-c4cncnc4)cc3)[C@@H]2C1,3.68
O=C(CN1CCOCC1)N1CCCCN2[C@@H](CO)[C@@H](c3ccc(-c4ccccc4)cc3)[C@@H]2C1,-1.34
COc1cccc(S(=O)(=O)N2C[C@@H]3N[C@H](C2)C3c2ccc(-c3ccccc3C)cc2)c1 (stereo not given in full),-9.86*!
Cc1ccc(-c2ccc([C@@H]3[C@@H](CO)N4C(=O)CN(C(=O)CN5CCOCC5)C[C@@H]34)cc2)cc1,-1.38
COc1ccc(-c2ccc([C@H]3[C@@H](CO)N4C(=O)CN(C(=O)c5cccnc5)C[C@@H]34)cc2)cc1,2.69
OC[C@@H]1[C@@H](c2ccc(Br)cc2)[C@H]2CN(Cc3cncnc3)CCCCN12,0.52
O=C(Nc1cc(F)ccc1F)N1CC(=O)N2[C@H](CO)[C@@H](c3ccc(-c4cccnc4)cc3)[C@H]2C1,1.9
N#C[C@@H]1[C@H](c2ccccc2C2=CCCC2)[C@H](CO)N1C(=O)C1CCOCC1,0.00658
COc1ccc2c3c([nH]c2c1)[C@@H](CO)N(Cc1ccc(F)cc1)CC31CN(C)C1,-0.66
O=C1CN(Cc2ccccc2)C[C@@H]2[C@H](c3ccc(-c4ccccc4F)cc3)[C@H](CO)N12,0.254
COc1ccc(C#Cc2ccc([C@@H]3[C@H](CO)N4CCCCN(C)C[C@@H]34)cc2)cc1,-0.0839
N#C[C@@H]1[C@@H](c2ccc(C3=CCCCC3)cc2)[C@H](CO)N1C(=O)NC1CCCC1,3.1
O=S(=O)(c1ccc(F)cc1)N1CCCCN2[C@H](CO)[C@@H](c3ccc(-c4cncnc4)cc3)[C@H]2C1,-0.149
CN1CCCCN2[C@H](CO)[C@H](c3ccc(C#CC4(O)CCCC4)cc3)[C@H]2C1,3.52
CN1CCN(C(=O)[C@H]2[C@H](CO)[C@H]3Cn4c(cccc4=O)[C@H]3N2Cc2cc(F)ccc2F)CC1,0.142
COc1ccc2c3c(n(C)c2c1)[C@@H](CO)N(Cc1ccccc1)CC31CN(S(=O)(=O)c2ccc(C)cc2)C1,-1.57
OC[C@@H]1[C@@H](c2ccc(C#Cc3ccccc3F)cc2)[C@@H]2CN(CC3CCOCC3)CCCCN12,-0.377
COc1cccc(-c2ccc([C@H]3[C@H](CO)N4CCCCN(C(=O)NC(C)C)C[C@@H]34)cc2)c1,-12.4*
O=C(c1ccc2c(c1)OCO2)N1CCCCN2[C@H](CO)[C@@H](c3ccc(-c4ccccc4)cc3)[C@H]2C1,1.05
OC[C@H]1[C@@H](c2ccc(-c3ccccc3)cc2)[C@H]2CN(Cc3cncnc3)CCCCN21,-1.26
CCCNC(=O)N1CC(=O)N2[C@H](CO)[C@@H](c3ccc(C#Cc4cccc(F)c4)cc3)[C@@H]2C1,-6.36*
CCC(=O)NC[C@H]1[C@@H](c2ccc(C3=CCCC3)cc2)[C@@H](CO)N1CC1CC1,0.00778
COc1ccccc1S(=O)(=O)N1CC[C@H]2[C@H](CO)Nc3ccc(-c4ccc(C#N)cc4)cc3[C@H]21,1.02
Cc1cccc(-c2ccc([C@@H]3[C@H](CO)N4CCCCN(S(=O)(=O)c5cccs5)C[C@@H]34)cc2)c1,-8.04*
COc1ccc(-c2ccc([C@@H]3[C@@H](CO)N4C(=O)CN(C(=O)C5CCOCC5)C[C@H]34)cc2)cc1,1.63
O=C(NC1CCCC1)N1CCCCN2[C@@H](CO)[C@@H](c3ccc(-c4cncnc4)cc3)[C@@H]2C1,1.57
C[C@@H]1CN([C@H](C)CO)C(=O)c2cc(/C=C/c3ccccc3)cnc2O[C@H]1CN(C)S(=O)(=O)c1ccccc1F,-4.63*
O=C(C[C@H]1C[C@@H]2c3cc(NC(=O)c4ccc5c(c4)OCO5)ccc3O[C@@H]2[C@H](CO)O1)NCc1ccc(Oc2ccccc2)cc1,-0.301
